# Results: PubChem BioAssay (Tox21)
# Records with an inconclusive call do not appear. Entries that show only a call come without a potency. Unmarked numbers belong to inactive results. Calls of active or inactive are those of the source. The call rests on the fitted dose curve; in most records, active means well fitted curve in the direction sought with a large enough effect in the repeat runs; inconclusive means weak or mixed curves; inactive means no such curve, though single readings can be large; an effect the other way counts as inactive or inconclusive.
# Tests used:
# [1] = biological target: Cytochrome P450 2C9 (Homo sapiens) (UniProt P11712); assay: Cytochrome P450 Family 2 Subfamily C Member 9 (CYP2C9) small molecule antagonists: luciferase reporter qHTS assay (AID 1671198); conditions: P450-Glo CYP2C9 enzyme assay, luciferin luminescence; series mostly up to 115 µM
# Sequence of Cytochrome P450 2C9 (Homo sapiens) (P11712 whole entry, looked up): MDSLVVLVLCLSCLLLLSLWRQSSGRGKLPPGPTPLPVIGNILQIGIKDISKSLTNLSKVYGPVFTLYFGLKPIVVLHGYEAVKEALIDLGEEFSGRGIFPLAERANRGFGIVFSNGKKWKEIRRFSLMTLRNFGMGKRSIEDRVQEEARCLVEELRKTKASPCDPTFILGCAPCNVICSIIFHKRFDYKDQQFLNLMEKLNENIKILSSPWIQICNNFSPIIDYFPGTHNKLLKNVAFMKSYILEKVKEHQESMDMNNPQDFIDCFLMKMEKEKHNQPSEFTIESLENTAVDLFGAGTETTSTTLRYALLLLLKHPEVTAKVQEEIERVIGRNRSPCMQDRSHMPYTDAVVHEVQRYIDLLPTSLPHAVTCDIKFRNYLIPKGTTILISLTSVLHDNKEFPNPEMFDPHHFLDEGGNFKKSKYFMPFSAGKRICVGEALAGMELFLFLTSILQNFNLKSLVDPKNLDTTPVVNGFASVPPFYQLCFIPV
# In short: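 CYP2C9 activity was measured with a P450-Glo proluciferin substrate. Enzyme–substrate mix was held with compound for 10 min at room temperature, then NADPH regeneration solution was added for 1 h at 37C. Luciferin product was read as luminescence.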
# [2] = biological target: Cytochrome P450 1A2 (Homo sapiens) (UniProt P05177); assay: Cytochrome P450 Family 1 Subfamily A Member 2 (CYP1A2) small molecule antagonists: luciferase reporter qHTS assay (AID 1671199); conditions: P450-Glo CYP1A2 enzyme, luciferin luminescence, 1 h; series mostly up to 53 µM
# Sequence of Cytochrome P450 1A2 (Homo sapiens) (P05177 whole entry, looked up): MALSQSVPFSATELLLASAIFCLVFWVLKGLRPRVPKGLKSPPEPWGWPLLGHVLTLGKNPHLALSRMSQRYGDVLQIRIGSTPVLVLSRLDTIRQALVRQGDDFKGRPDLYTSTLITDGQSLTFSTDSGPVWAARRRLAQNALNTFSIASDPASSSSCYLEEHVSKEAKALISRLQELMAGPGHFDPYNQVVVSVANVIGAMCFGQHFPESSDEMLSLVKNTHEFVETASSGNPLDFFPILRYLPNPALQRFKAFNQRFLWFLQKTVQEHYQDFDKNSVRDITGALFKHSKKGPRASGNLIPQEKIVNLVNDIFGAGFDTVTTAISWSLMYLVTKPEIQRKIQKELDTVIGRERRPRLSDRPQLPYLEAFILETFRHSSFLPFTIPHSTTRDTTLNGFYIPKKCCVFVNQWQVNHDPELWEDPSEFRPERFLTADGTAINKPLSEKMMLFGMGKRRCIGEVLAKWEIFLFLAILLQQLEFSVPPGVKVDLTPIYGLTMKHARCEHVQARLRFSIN
# In short: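 Inhibition of CYP1A2 conversion of proluciferin to luciferin, detected by luminescence. Reaction run 1 h at room temperature with NADPH regeneration after brief compound preincubation.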
# [3] = biological target: Voltage-gated inwardly rectifying potassium channel KCNH2 (Homo sapiens) (UniProt Q12809); assay: Human Ether-a-go-go-Related Gene (hERG) channel small molecule antagonists: fluorescence cell-based qHTS assay (AID 1671200); conditions: hERG-U2OS cells, FluxOR thallium flux fluorescence; series mostly up to 76.8 µM;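 on activity change, negative = inhibition: hERG-expressing U2OS cells given a thallium stimulus after FluxOR II dye loading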
# Sequence of Voltage-gated inwardly rectifying potassium channel KCNH2 (Homo sapiens) (Q12809 whole entry, looked up): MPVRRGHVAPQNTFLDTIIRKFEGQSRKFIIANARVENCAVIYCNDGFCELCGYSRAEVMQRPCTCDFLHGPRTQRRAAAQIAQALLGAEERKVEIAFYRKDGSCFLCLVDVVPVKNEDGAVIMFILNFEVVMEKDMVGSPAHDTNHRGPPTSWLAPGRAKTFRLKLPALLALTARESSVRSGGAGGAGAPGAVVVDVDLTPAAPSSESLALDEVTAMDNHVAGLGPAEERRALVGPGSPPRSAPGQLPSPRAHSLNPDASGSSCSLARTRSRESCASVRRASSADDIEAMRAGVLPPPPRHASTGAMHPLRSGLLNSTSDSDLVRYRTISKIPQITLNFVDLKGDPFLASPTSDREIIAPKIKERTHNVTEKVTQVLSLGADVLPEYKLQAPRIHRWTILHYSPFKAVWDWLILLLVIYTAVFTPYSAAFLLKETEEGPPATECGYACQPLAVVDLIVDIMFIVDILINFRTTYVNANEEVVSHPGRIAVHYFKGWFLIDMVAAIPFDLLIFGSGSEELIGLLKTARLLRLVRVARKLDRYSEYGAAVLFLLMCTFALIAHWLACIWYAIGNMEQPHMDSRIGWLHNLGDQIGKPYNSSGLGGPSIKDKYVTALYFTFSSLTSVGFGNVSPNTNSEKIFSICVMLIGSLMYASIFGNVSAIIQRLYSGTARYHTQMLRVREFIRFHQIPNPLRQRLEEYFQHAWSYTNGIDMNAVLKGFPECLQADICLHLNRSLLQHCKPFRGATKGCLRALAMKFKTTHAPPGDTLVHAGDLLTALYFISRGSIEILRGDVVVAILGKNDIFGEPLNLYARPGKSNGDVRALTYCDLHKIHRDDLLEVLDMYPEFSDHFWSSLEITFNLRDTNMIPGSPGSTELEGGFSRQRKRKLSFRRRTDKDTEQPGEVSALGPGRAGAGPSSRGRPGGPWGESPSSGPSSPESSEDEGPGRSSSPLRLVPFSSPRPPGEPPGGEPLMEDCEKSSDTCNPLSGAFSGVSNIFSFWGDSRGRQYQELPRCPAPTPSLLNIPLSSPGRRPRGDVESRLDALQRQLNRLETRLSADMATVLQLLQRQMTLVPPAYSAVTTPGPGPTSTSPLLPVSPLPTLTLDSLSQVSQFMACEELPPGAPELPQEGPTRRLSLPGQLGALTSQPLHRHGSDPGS
# In short: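 Kinetic two-minute fluorescence traces, sampled at 1 s, were collected following thallium stimulus of U2OS cells (1000 per well) that had been cultured overnight at 37 C and loaded with FluxOR II.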
# [4] = biological target: Cytochrome P450 3A4 (Homo sapiens) (UniProt P08684); assay: Cytochrome P450 Family 3 Subfamily A Member 4 (CYP3A4) small molecule antagonists: luciferase reporter qHTS assay (AID 1671201); conditions: P450-Glo CYP3A4 enzyme, luciferin luminescence, 1 h; series mostly up to 115 µM
# Sequence of Cytochrome P450 3A4 (Homo sapiens) (P08684 whole entry, looked up): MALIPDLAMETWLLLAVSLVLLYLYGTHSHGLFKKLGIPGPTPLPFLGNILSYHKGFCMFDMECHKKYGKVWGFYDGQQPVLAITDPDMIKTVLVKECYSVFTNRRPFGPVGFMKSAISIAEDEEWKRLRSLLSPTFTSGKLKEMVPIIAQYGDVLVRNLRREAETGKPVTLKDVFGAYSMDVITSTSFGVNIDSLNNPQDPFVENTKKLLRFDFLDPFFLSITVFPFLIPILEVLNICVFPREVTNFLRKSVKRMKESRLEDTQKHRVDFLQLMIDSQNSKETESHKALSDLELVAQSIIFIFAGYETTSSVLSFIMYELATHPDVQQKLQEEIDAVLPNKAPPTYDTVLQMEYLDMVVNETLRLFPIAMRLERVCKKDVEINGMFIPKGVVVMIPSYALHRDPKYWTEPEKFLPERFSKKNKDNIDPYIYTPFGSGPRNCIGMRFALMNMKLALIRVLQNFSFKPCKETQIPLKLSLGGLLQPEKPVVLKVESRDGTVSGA
# In short: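 Proluciferin-to-luciferin conversion by CYP3A4, NADPH-regenerated, 1 h RT; luminescence read as RLU. Ketoconazole as control.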
# Further: nearly all actives have a fitted effect of over 50% in size.
# Potency means the concentration at half of the fitted maximal effect.
compound,measurement,setting,value
C=C(C)C(=O)OCCO,Potency,[1],inactive
same,Potency,[2],inactive
same,Potency,[3],inactive
same,Potency,[4],inactive
COCCCN1CCC(NC(=O)c2cc(Cl)c(N)c3c2OCC3)CC1,Potency,[1],3.09 µM (active)
same,Potency,[2],inactive
same,Potency,[3],inactive
same,Potency,[4],inactive
NC(=O)C(c1ccccc1)(c1ccccc1)[C@@H]1CCN(CCc2ccc3c(c2)CCO3)C1,Potency,[1],inactive
same,Potency,[2],inactive
same,Potency,[4],inactive
Nc1ccc(N)c2c1C(=O)c1ccccc1C2=O,Potency,[1],12.6 µM (active)
same,Potency,[2],0.399 µM (active)
same,Potency,[3],inactive
same,Potency,[4],5.64 µM (active)
CCc1c(C(=O)NN2CCCCC2)nn(-c2ccc(Cl)cc2Cl)c1-c1ccc(Br)cc1,Potency,[1],8.94 µM (active)
same,Potency,[2],inactive
same,Potency,[4],inactive
COc1ccc(C(=O)N2CCN(CC(=O)N3CCOCC3)CC2)cc1,Potency,[1],inactive
same,Potency,[2],inactive
same,Potency,[3],inactive
same,Potency,[4],inactive
CCCCC(CC)COC(=O)COc1ccc(Cl)cc1Cl (stereo not given),Potency,[1],32.2 µM (active)
same,Potency,[2],25.6 µM (active)
same,Potency,[3],inactive
same,Potency,[4],32.2 µM (active)
Cc1[nH]c(C)c(Cl)c(=O)c1Cl,"activity change, negative = inhibition",[1],23.2% [at 23.6 µM]
same,Potency,[2],inactive
same,"activity change, negative = inhibition",[3],-0.502% [at 15.8 µM]
same,"activity change, negative = inhibition",[4],19.3% [at 23.6 µM]
CCOC(=O)COC(=O)c1cc(Oc2ccc(C(F)(F)F)cc2Cl)ccc1[N+](=O)[O-],Potency,[1],6.33 µM (active)
same,Potency,[2],22.4 µM (active)
same,Potency,[4],inactive
CCCCC(CC)CN1C(=O)C2C3C=CC(C3)C2C1=O (stereo not given),Potency,[1],7.96 µM (active)
same,Potency,[2],17.8 µM (active)
same,Potency,[4],1 µM (active)
Cc1ccc(C(C)OC(=O)C2(C)CCC(C(=O)O)C2(C)C)cc1 (stereo not given),Potency,[2],inactive
same,Potency,[3],inactive
same,Potency,[4],inactive
COC(C)OC,Potency,[2],inactive
same,Potency,[3],inactive
same,Potency,[4],inactive
c1ccc(-c2ccccn2)nc1,Potency,[2],71 µM (active)
same,Potency,[3],inactive
same,Potency,[4],inactive
O=P(O)(OCc1ccccc1)OCc1ccccc1,Potency,[2],inactive
same,Potency,[3],inactive
same,Potency,[4],inactive
O=C(OCCc1ccccc1)c1ccccc1,Potency,[2],20 µM (active)
same,Potency,[3],inactive
same,Potency,[4],inactive
COc1cc(C(=O)OCCCN2CCCN(CCCOC(=O)c3cc(OC)c(OC)c(OC)c3)CC2)cc(OC)c1OC,Potency,[2],inactive
same,Potency,[3],6.01 µM (active)
CC1=CC=C(C(C)C)CC1,Potency,[2],31.7 µM (active)
same,Potency,[3],inactive
same,Potency,[4],39.9 µM (active)
CCOC(=O)C(=O)CCc1ccccc1,Potency,[2],inactive
same,Potency,[3],inactive
same,Potency,[4],inactive
CC(C)(CO)[N+](=O)[O-],Potency,[2],inactive
same,Potency,[3],inactive
same,Potency,[4],inactive
O=C(Nc1ccccc1)c1ccccc1O,Potency,[2],5.03 µM (active)
same,Potency,[3],inactive
same,Potency,[4],inactive
O=C1OC(=O)C2C3C=CC(C3)C12 (stereo not given),Potency,[2],inactive
same,Potency,[3],inactive
same,Potency,[4],inactive
NCCCN1CCOCC1,Potency,[2],inactive
same,Potency,[3],inactive
same,Potency,[4],inactive
CCCC(=O)Nc1ccc(O)c(C(C)=O)c1,Potency,[2],9.77 µM (active)
same,Potency,[3],inactive
same,Potency,[4],inactive
Nc1ncn([C@H]2C[C@H](O)[C@@H](CO)O2)c(=O)n1,Potency,[2],inactive
same,Potency,[3],inactive
same,Potency,[4],inactive
Nc1c(CC(=O)O)cccc1C(=O)c1ccc(Br)cc1,Potency,[2],inactive
same,Potency,[3],inactive
same,Potency,[4],inactive
CCCCCCCCCc1ccc(OCCOCCO)cc1,Potency,[2],inactive
same,Potency,[3],8.17 µM (active)
same,Potency,[4],8.39 µM (active)
Cc1ccc(N=Nc2c(O)c(C(=O)O)cc3ccccc23)c(S(=O)(=O)O)c1,Potency,[2],inactive
same,Potency,[3],inactive
same,Potency,[4],inactive
C/C=C/C=C/CO,Potency,[2],inactive
same,Potency,[3],inactive
same,Potency,[4],63.3 µM (active)
C[Si](C)(CCCN)O[Si](C)(C)CCCN,Potency,[2],25.2 µM (active)
same,Potency,[3],inactive
same,Potency,[4],2.52 µM (active)
O=C(O)C(S)C(S)C(=O)O (stereo not given),Potency,[2],inactive
same,Potency,[3],inactive
same,Potency,[4],inactive
COc1cc(Cl)ccc1Oc1ccc(Cl)cc1Cl,Potency,[2],12.3 µM (active)
same,Potency,[3],inactive
C/C=C(/C(=C/C)c1ccc(OC(C)=O)cc1)c1ccc(OC(C)=O)cc1,Potency,[2],inactive
same,Potency,[3],inactive
same,Potency,[4],inactive
C=C(C)C(=O)OCCOCC,Potency,[2],40.1 µM (active)
same,Potency,[3],inactive
same,Potency,[4],inactive
CCCCCCCCCCCCCCCCOS(=O)(=O)O,Potency,[2],inactive
same,Potency,[3],inactive
same,Potency,[4],inactive
Nc1cccc(S(=O)(=O)c2cccc(N)c2)c1,Potency,[2],inactive
same,Potency,[3],inactive
same,Potency,[4],10 µM (active)
O=C(O)C1(C(=O)Nc2ccc(Cl)cc2Cl)CC1,Potency,[2],39.9 µM (active)
same,Potency,[3],inactive
same,Potency,[4],inactive
CC(CSC(=O)c1ccccc1)C(=O)N1C[C@@H](Sc2ccccc2)C[C@H]1C(=O)O (stereo not given in full),Potency,[2],inactive
same,"activity change, negative = inhibition",[3],3.26% [at 15.8 µM]
same,"activity change, negative = inhibition",[4],15.7% [at 23.6 µM]
CCN(CC)c1ccc(C(=C2C=CC(=[N+](CC)CC)C=C2)c2cc(S(=O)(=O)O)ccc2S(=O)(=O)[O-])cc1,Potency,[2],17.4 µM (active)
same,Potency,[3],inactive
O=C(O)c1ccccc1Cl,Potency,[2],inactive
same,Potency,[3],inactive
same,Potency,[4],inactive
Nc1cccc([N+](=O)[O-])c1,Potency,[2],39.1 µM (active)
same,Potency,[3],inactive
same,Potency,[4],inactive
CN(C)CCOC(c1ccccc1)c1ccc(Br)cc1 (stereo not given),Potency,[2],17.4 µM (active)
same,Potency,[3],3.38 µM (active)
same,Potency,[4],inactive
NS(=O)(=O)c1ccc(N2CCCCS2(=O)=O)cc1,Potency,[2],inactive
same,Potency,[3],inactive
same,Potency,[4],inactive
COc1ccc(-c2nc3ccc(C4=NNC(=O)CC4C)cc3[nH]2)cc1 (stereo not given),Potency,[2],3.63 µM (active)
same,Potency,[3],inactive
same,Potency,[4],inactive
CCC(CC)Nc1ccc(C)c(C)c1,Potency,[2],5.64 µM (active)
same,Potency,[3],inactive
same,Potency,[4],inactive
